Test results: ChEMBL document CHEMBL4513216, “Probing the Open Global Health Chemical Diversity Library for Multistage-Active Starting Points for Next-Generation Antimalarials” (ACS Infect Dis, 2020)
The campaign covered roughly 68,000 compounds. About 2,700 (4%) showed an effect of 50% or more. For the sample, strong results were picked, then their nearest neighbours and some compounds at random.

system: Plasmodium berghei; experiment: Screen against P. berghei liver stage (PbLuc), transformed with Luciferase, at 2uM; type: functional, HepG2; details: tested at 2 uM

| Structure (SMILES) | INHIBITION [%] |
| --- | --- |
| CNC(=O)c1ccc(N(C)C2CCC2)nn1 | 67.28 |
| CCC1CCCCN1Cc1nc2c(cnn2C)c(=O)[nH]1 (stereo not given) | -31.57 |
| CC(C)=CCCC(C)CN1CCC(n2cc(C(C)(C)O)nn2)CC1 (stereo not given) | 15.27 |
| CCn1cc(S(=O)(=O)Nc2nc3c(s2)CC(C)CC3)cn1 (stereo not given) | 32.56 |
| CS(=O)(=O)N1CCO[C@@H]2CN(C(=O)COC3CCCC3)C[C@@H]2C1 | 17.4 |
| CCc1ccc(C(=O)N2CCCC2c2nnc3n2CCCCC3)o1 (stereo not given) | 17.33 |
| NC(=O)NCCC(=O)N1CCC(c2cc(-c3ccccc3Cl)n[nH]2)CC1 | 31.25 |
| CCn1nc2c(cc1=O)CN(Cc1cc(C)on1)CC2 | 73.01 |
| c1ccc(CN2C[C@H]3CC[C@@H](C2)N(Cc2nnc(C4CC4)o2)C3)cc1 | -14.49 |
| CC(C)=CCN1C[C@@H]2CN(C(=O)c3cnccc3C)C[C@]2(C(=O)O)C1 | -9.48 |
| CS(=O)(=O)CCC(=O)Nc1cc(Cl)c(Cl)cn1 | 38.49 |
| NC(=O)c1cccc(CC2CCN(C(=O)CO)C2)c1 (stereo not given) | -5.6 |
| CCc1c(NCc2cccnc2)cnn1CC(C)C | -16.94 |
| NC(=O)N1CCCC(c2nc(-c3cccnn3)no2)C1 (stereo not given) | 19.39 |
| COCC1CC2(CCN(S(=O)(=O)C3CC3)CC2)CN1c1ncccn1 (stereo not given) | 15.39 |
| Cc1noc(C(C)C)c1C(=O)NCCN1CCOCC1 | 32.63 |
| CNC(=O)C1CCCN(c2nc(-c3ccco3)nc3c2CCNCC3)C1 (stereo not given) | -44.93 |
| CCc1nn(C)c(Cl)c1CN(CCOC)Cc1cnn(C)c1 | -0.41 |
| O=c1[nH]c(NC2CCCC2)nc2nccc(-c3ccsc3)c12 | -18.11 |
| CN(C)C(=O)CN1C[C@H]2CC[C@@H](C1)N(Cc1c(F)cccc1Cl)C2 | 41.05 |
| COc1ncccc1NC(=O)N(Cc1ccco1)C1CC1 | 20.93 |
| COC(=O)C(CNC(=O)Nc1nncs1)Cc1cccc(C)c1 (stereo not given) | 12.17 |

| Structure (SMILES) | INHIBITION [%] |
| --- | --- |
| CC(=O)N1CCN(CC(C)(O)c2cccc(C(F)(F)F)c2)CC1 (stereo not given) | 1.63 |
| O=C(CN1CCOc2ccccc2C1)NCc1cc2n(n1)CCNC2 | 5.75 |
| c1ccc(CN2CCC3(CC2)Nc2ccccc2CO3)cc1 | 17.25 |
| Cc1ccc2[nH]c(CN(C)c3cc(CN)nc(C)n3)nc2c1 | 60.18 |
| Cn1cccc1CN1CCC2(CC1)CN(c1ccccc1)C(=O)CO2 | 40.64 |
| Cc1cc(C(=O)N2CC[C@H]3C[C@H](c4ccncn4)O[C@@H]3C2)c(C)[nH]1 | -16.33 |
| O=C(Cn1cc(C(=O)O)ccc1=O)Nc1ccc(Cl)cc1F | 33.23 |
| O=C(Cn1cc(C(=O)O)ccc1=O)NCc1ccc(F)cc1Cl | 9.27 |
| Cc1cnc(C(=O)N2C[C@@H]3CC[C@H]2CN(c2cnccn2)C3)cn1 | 53.98 |
| CCc1cccc(N2CCC(NC(=O)C3CCCO3)CC2)c1 (stereo not given) | 22.53 |
| CCN1CCO[C@]2(CCC[C@H]2COCc2csc(C)n2)C1 | 32.95 |
| Nc1ncccc1CN1C[C@H]2CC[C@@H](C1)N(CC1CC1)C2=O | 70.26 |
| O=C(c1ccco1)N1CCOCC2(C1)CN(c1ccccc1)C(=O)CO2 (stereo not given) | 16.48 |
| O=C(N1CCCC1)N1CCc2onc(COc3cccnc3)c2C1 | 11.79 |
| CC(NC(=O)c1cc(-c2cccc(Cl)c2)no1)C(=O)N(C)C (stereo not given) | 50.59 |
| O=C(c1ccccn1)N1CCCC(c2ncncc2-c2ccncc2)C1 (stereo not given) | 39.9 |
| CCc1ccc(-c2cn3c(C(=O)NCC(C)C(=O)NC)csc3n2)cc1 (stereo not given) | 8.54 |
| Cc1cccc(CN2CCC(C3Nc4ccccc4S(=O)(=O)N3)CC2)n1 (stereo not given) | 7.38 |
| CCC(CCN)n1ccc(C(F)(F)F)n1 (stereo not given) | -31.71 |
| CC(C)C(=O)NS(=O)(=O)c1ccc(F)c(C(F)(F)F)c1 | 18.82 |
| COC1CCN(CCNc2ncc(Br)cc2C)CC1 | -4.26 |
| Cc1cnn(CC2CN(Cc3nc(C4CC4)no3)CCO2)c1 (stereo not given) | -18.67 |

| Structure (SMILES) | INHIBITION [%] |
| --- | --- |
| CCn1ccnc1CN1CCN(c2ncnc3ccsc23)CC1C (stereo not given) | -115.54 |
| CC[C@H](C)[C@H](NC(=O)Cc1csc(-c2cccc(Cl)c2)n1)C(=O)O | 13.05 |
| CCCC(=O)NS(=O)(=O)c1ccc(C#N)c(C(F)(F)F)c1 | 4.68 |
| Cc1cc(C)c(CNC(=O)NCc2ccc3c(c2)CCC3)c(=O)[nH]1 | -7.02 |
| Cn1cc(CN2C[C@H]3CCC[C@@]3(COc3ccccn3)C2)cn1 | 4.38 |
| O=C(CCc1ccsc1)NS(=O)(=O)Cc1ccon1 | -6.64 |
| CC(CO)NS(=O)(=O)c1cccc(C(C)C)c1 (stereo not given) | 60.13 |
| O=C(NCc1ccc(Cl)s1)c1cc(CN2CCCC(O)C2)on1 (stereo not given) | 4.38 |
| Cc1cccc(CN2CCC(n3cc(CCO)nn3)CC2)c1C | 55.36 |
| Cc1cnc2n(c1=O)CC(C(=O)NCc1ccccc1Cl)CS2 (stereo not given) | 39.58 |
| Cc1ccc(NC(=O)C2=CN=S=N2)cc1 | 25.51 |
| O=C([C@@H]1COC[C@H]2CN(C3CCOCC3)C[C@H]21)N1CCCCO1 | 59.77 |
| Cc1nc(CNC(=O)Nc2cc(F)ccc2N2CCN(C)CC2)no1 | 29.53 |
| COc1nc2c(cc1C(=O)N1CCCOC(CN3CCCC3)C1)CCC2 (stereo not given) | -8.45 |
| CCC(C)(CC(=O)OC)NC(=O)c1ccc(C(C)=O)cc1 (stereo not given) | 27.85 |
| Cc1c(CN2CC[C@@H](N3CCC(O)CC3)[C@H](O)C2)[nH]c2ccc(F)cc12 | 51.43 |
| Nc1ncc(-c2ccc(Cl)cc2)c(C2CCCNC2)n1 (stereo not given) | 37.63 |
| COc1ncccc1CNC(=O)c1ccco1 | 51.46 |
| Cc1ccc(N(CC(=O)N2CCCCC2)C(=O)C2CCCO2)cc1 (stereo not given) | -82.35 |
| CS(=O)(=O)N1CCC(NCC2(N3CCOCC3)CCCCC2)CC1 | 7.67 |
| Cc1cc(C)c(CNC(=O)NCCOc2ccc3c(c2)CCC3)c(=O)[nH]1 | 14.11 |
